Measurements as given in PubChem BioAssay AID588397 (National Center for Advancing Translational Sciences (NCATS), 2011).
In all, about 1,300 compounds went through this assay and about 1,000 (77%) were called active. Inconclusive results (about 7%) are left out. The set was probably picked from earlier hits. Some of the results follow. Values without a mark were called inactive. Calls come from the whole dose curve; as a rule, active = well fitted inhibition curve with a large enough effect; inconclusive = small, poorly fitted or top-dose-only effect; inactive = no such curve, though single readings can be large or run the other way.
% is set by controls: 0 for no effect and ±100 for the full control effect; potency is the fitted concentration of half-maximal effect.

Test: qHTS of small molecules that selectively kill Giardia lamblia: Hit Validation.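 Note: viability measured as ATP content by luminescence so killing lowers signal; nearly all actives have a fitted effect of over 65% in size.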
Conditions: Giardia lamblia trophozoite viability, dose-response; series mostly up to 38.3 µM; activity change, negative = killing: at the top concentration
Summary of the method: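 Compounds were tested on trophozoites seeded at 100 cells/well and held 48 hrs at 37 deg C anaerobically. An ATP-based luminescent kit measured the remaining live cells.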
For `COc1ccccc1S(=O)(=O)Cc1ccc(C(=O)NCC(OC)OC)o1`, the “activity change, negative = killing” value was 11.7%.
With `O=C(NCc1ccccn1)C1CCCN(S(=O)(=O)c2cc(Cl)ccc2Cl)C1` (stereo not drawn) the Potency was 1030 nM (active).
With `O=C(NN(c1ccccc1)c1ccccc1)c1ccc([N+](=O)[O-])o1` the Potency was 1830 nM (active).
With `O=C(CSc1ccsc1[N+](=O)[O-])NCc1ccccc1` the Potency was 1160 nM (active).
In the case of `CN(C(=O)OC(C)(C)C)c1ccc(-c2nc3ccccc3s2)cc1`, the Potency is reported as 1830 nM (active).
With `CN(Cc1ccccc1)C(=O)c1ccc(NC(=O)Cc2cccc(NC(=O)C3CCN(C(=O)C4CC4)CC3)c2)cc1` the “activity change, negative = killing” value was -32%.
In the case of `O=C1C2C3C=CC(C3)C2C(=O)N1Nc1ccc([N+](=O)[O-])cc1[N+](=O)[O-]` (stereo not drawn), the Potency is reported as 4100 nM (active).
In the case of `Cc1noc(/C=C/c2cccnc2)c1[N+](=O)[O-]`, the Potency is reported as 8180 nM (active).
In the case of `Cc1[nH]n(S(=O)(=O)Cc2ccccc2)c(=O)c1N=Nc1ccccc1Cl`, the Potency is reported as 2310 nM (active).
With `O=[N+]([O-])c1ccc(CN2CCN(c3ccc(Cl)cc3)CC2)o1` the Potency was 729 nM (active).
In the case of `Cc1ncc([N+](=O)[O-])n1CCOC(=O)Nc1ccc([N+](=O)[O-])cc1`, the Potency is reported as 146 nM (active).
With `O=Nc1c2ccc[nH]c-2c2ccc([N+](=O)[O-])cc12` the Potency was 1030 nM (active).
With `Cc1ccc(-n2nc3c(N4CCC(C(=O)NCc5cccc(F)c5)CC4)nnc(C)c3c2C)cc1` the “activity change, negative = killing” value was -12.7%.
For `Cc1ccc2nccnc2c1`, the Potency was 1300 nM (active).
For `c1coc(-c2nc3cc4ccccc4cc3nc2-c2ccco2)c1`, the Potency was 3650 nM (active).
In the case of `Cc1cc2nc(-c3ccc[nH]c3=O)[nH]c2cc1C`, the Potency is reported as 729 nM (active).
For `O=C(N/N=C/c1ccc([N+](=O)[O-])o1)c1cc2c(ccc3ccccc32)o1`, the Potency was 729 nM (active).
For `Cc1cc(NC(=O)c2ccc([N+](=O)[O-])o2)ccc1NC(=O)c1ccco1`, the Potency was 918 nM (active).
With `Cc1cccc(N2CCN(Cc3ccc([N+](=O)[O-])o3)CC2)c1C` the Potency was 729 nM (active).
For `Cc1ccc(-n2nnnc2CNC(=O)c2ccc([N+](=O)[O-])o2)cc1C`, the Potency was 918 nM (active).
In the case of `O=C(COc1ccccc1)N=C1SC2CS(=O)(=O)CC2N1c1ccccc1F` (stereo not drawn), the “activity change, negative = killing” value is reported as -32%.
In the case of `O=C(Nc1cccc(NC(=O)c2ccc([N+](=O)[O-])o2)c1)c1ccco1`, the Potency is reported as 729 nM (active).
In the case of `COc1ccc(OC)c2sc(N3CCN(C(=O)c4ccc([N+](=O)[O-])s4)CC3)nc12`, the Potency is reported as 2590 nM (active).
With `O=C(Cc1csc(Nc2nc(=S)[nH]c3ccccc23)n1)NCCCN1CCN(c2ccccc2F)CC1` the Potency was 14500 nM (active).
With `O=[N+]([O-])c1ccc(CN2CCN(c3ccccc3)CC2)o1` the Potency was 818 nM (active).
For `Cc1nc2cc(NC(=O)c3ccc([N+](=O)[O-])s3)ccc2s1`, the Potency was 650 nM (active).
In the case of `Cc1cc(C(=O)COc2cccnc2[N+](=O)[O-])c(C)n1-c1ccccc1`, the Potency is reported as 365 nM (active).
With `O=C(O)c1cccc(NC(=S)NC(NC(=O)c2ccccc2[N+](=O)[O-])C(Cl)(Cl)Cl)c1` (stereo not drawn) the “activity change, negative = killing” value was -9.8%.
In the case of `COc1cc(C2Nc3ccccc3C(=O)N2c2ccc3c(c2)OCCO3)ccc1OCC(C)C` (stereo not drawn), the Potency is reported as 3260 nM (active).
For `Cc1c(C(=O)O)sc2nc(SCC(=O)Nc3ccc(S(=O)(=O)NC(C)(C)C)cc3)[nH]c(=O)c12`, the “activity change, negative = killing” value was -1.26%.
For `O=C(N/N=C/c1ccc([N+](=O)[O-])o1)c1cn2ccc3ccccc3c2n1`, the Potency was 918 nM (active).
In the case of `Cc1nc2ccccc2n1/N=C/c1ccc([N+](=O)[O-])s1`, the Potency is reported as 1630 nM (active).
For `O=c1c([N+](=O)[O-])cccn1Cc1ccccc1Cl`, the Potency was 4100 nM (active).
For `Cc1ccc(OCC(=O)Nc2ccc(C)c(F)c2)c([N+](=O)[O-])n1`, the Potency was 5790 nM (active).
With `Cc1c(N=Nc2ccc(N(C)C)cc2)c(=O)n(-c2ccccc2)n1C` the Potency was 650 nM (active).
In the case of `Cc1ccnc(NC(=S)NC(=O)c2cccs2)c1`, the Potency is reported as 6500 nM (active).
In the case of `CC1(C)CC(N=c2cc(-c3ccccc3)oc3ccc(Cl)cc23)CC(C)(C)N1`, the Potency is reported as 650 nM (active).
With `CC(C)c1ccc(Nc2nnc(SCC(=O)Nc3ncc(S(=O)(=O)c4ccc([N+](=O)[O-])cc4)s3)s2)cc1` the Potency was 2050 nM (active).
In the case of `O=C(c1ccc2c3n(nc2c1)-c1ccccc1CO3)N1CCCCC1`, the Potency is reported as 2310 nM (active).
With `COc1ccc(-n2nc([N+](=O)[O-])c(=NCc3cccnc3)n2O)cc1` the Potency was 2590 nM (active).
For `O=C(c1ccc([N+](=O)[O-])o1)N1CCc2ccccc21`, the Potency was 1300 nM (active).
For `COC(=O)N/N=C/c1ccc([N+](=O)[O-])s1`, the Potency was 4100 nM (active).
For `O=C(Nc1ccc(-c2cn3ccsc3n2)cc1)C1CC1`, the Potency was 3260 nM (active).
With `COc1cc(C2C(C(=O)c3ccc(C)o3)=C(O)C(=O)N2c2cc(C)on2)ccc1OCc1ccccc1` (stereo not drawn) the “activity change, negative = killing” value was -44.3%.
With `COc1cccc(/C=C/c2ccc3ccccc3n2)c1OC(C)=O` the Potency was 8180 nM (active).
For `COc1ccccc1CNC(=O)CSc1ccsc1[N+](=O)[O-]`, the Potency was 1450 nM (active).
In the case of `Cc1ccc(OCC(=O)c2cc(C)n(C)c2C)c([N+](=O)[O-])n1`, the Potency is reported as 1450 nM (active).
In the case of `O=C(c1ccc([N+](=O)[O-])o1)N1CCN(c2nc3ccc(F)cc3s2)CC1`, the Potency is reported as 1830 nM (active).
For `O=[N+]([O-])c1ccc(O/N=[N+](\[O-])N2CCCCC2)c([N+](=O)[O-])c1`, the Potency was 5160 nM (active).
For `CC/C=C1/N=C2C(=O)N(C)C(=O)N=C2N(C)N1`, the Potency was 130 nM (active).
With `O=C(N/N=C/c1ccc([N+](=O)[O-])o1)c1cc(-c2ccc(-c3ccccc3)cc2)nc2ccccc12` the Potency was 1030 nM (active).
For `O=C(c1ccco1)N1CCN(Cc2cc(=O)c(OCc3ccc([N+](=O)[O-])cc3)co2)CC1`, the Potency was 183 nM (active).
For `Cc1cccc(CCN=c2c([N+](=O)[O-])nn(-c3ccccc3)n2O)c1`, the Potency was 2900 nM (active).
In the case of `CC(Oc1ccccc1)C(=O)Nc1nnc(S(=O)(=O)N2CCCCC2)s1` (stereo not drawn), the Potency is reported as 3650 nM (active).
For `COc1cc(CNc2nnnn2C)cc(OC)c1OC`, the “activity change, negative = killing” value was 7.64%.
With `COc1ccc(/C=C/c2ccc3ccccc3n2)cc1OC` the Potency was 4600 nM (active).
With `Cc1ccc([N+](=O)[O-])c(C(=O)Nc2cccnc2Cl)c1` the “activity change, negative = killing” value was -9.71%.
With `COc1cc(C2CC(=O)Oc3cc(C)c(Cl)c(C)c32)cc(OC)c1OC` (stereo not drawn) the “activity change, negative = killing” value was -5.49%.
